In the library only some 15% were active in any assay of this set; here they are far more common.
Pf growth 48h: inhibits P. falciparum growth in the first generation, 48 h. P. falciparum luciferase growth in erythrocytes, 48 h. Potency, µM (titrated, usually from 28.7 µM), hits mostly inhibitors. hit rate 5.9% among 310,000. AID 504832
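Parasite viability was followed by luminescence of a genomically integrated firefly luciferase. Cultures held 0.1% parasitemia at 2% hematocrit (final), incubated under 5% CO2 at 37 C.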
Pf growth 96h: inhibits malaria parasite growth, 96 h; P. falciparum luciferase reporter growth, 96 h; Potency, µM (highest dose often 28.7 µM), hits mostly inhibitors; hit rate 6.9% among 320,000
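Plates of compound plus infected erythrocytes (2% hematocrit, 0.05% parasitemia final) incubate 96 hours, 37 C, 5% CO2. Detection reagent added; reduced luminescence from the parasites' luciferase reporter flags inhibition.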
SARS PLP yeast: inhibitors of SARS-CoV papain-like protease in yeast; Potency, µM (top dose mostly 32.9 µM), usual class: activators; hit rate 0.19% among 330,000; S. cerevisiae expressing SARS-CoV PLpro, growth rescue; AID 485353; calls by dose curve; further: nearly all actives have a fitted effect of over 55% in size
HCV inhibitor: inhibitors of hepatitis C virus infection; Huh7.5.1 HCVcc-Cre infection, luciferase reporter, 44 h; Potency, µM (series often up to 41.8 µM), actives largely listed as inhibitors; hit rate 3.4% among 340,000; AID 651820
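1,000 cells/well; 4 h culture; + compound; + HCVcc-Cre (~0.5 moi); 44 h; luciferase substrate, RT 15 min; read 15 sec.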
Sm TGR block: inhibitors of Schistosoma mansoni thioredoxin glutathione reductase. Q962Y6. purified TGR, DTNB reduction, TNB absorbance 405 nm. hit rate 3% among 360,000. Potency, µM (series often up to 114 µM), usual class: inhibitors; further: nearly all actives have a fitted effect of over 60% in size
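TGR 20 nM + NADPH 100 uM (dispensed conc.), cpd preinc 15 min RT; start with NADPH (500 uM addition) then DTNB (15 mM addition). Kinetic TNB absorbance, 405 nm filter. Four-parameter Hill fit across titration.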
HCMV antiviral: blocks human cytomegalovirus replication. HFF cells, HCMV-luciferase reporter, 72 h; stronger effect = lower value. activity change, negative = inhibition, % at 57.5 µM. hit rate 4.5% among 410,000. AID 1259415; in the data active means activity change below about -60%; inconclusive means no clear call, values can overlap the other calls; inactive means above about -39%
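Two compound doses tested in HFFs infected with HCMV-luciferase, MOI 1 PFU/cell, 72 h at 37C. Lysate luminescence read with OneGlo; data normalized against buffer-only and 10uM Salinomycin inhibitor controls.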
A number is an active result; [ ] = another dose, or the depositor's remark. Unless noted, the call rests on the fitted dose curve; in most records, active means well fitted curve in the direction sought with a large enough effect; inconclusive means small, poorly fitted or top-dose-only effect, or another doubt; inactive means no such curve, though single readings can be large; an effect the other way counts as inactive or inconclusive.

`CCN(CC)C(=O)CSc1nnc(CCCCCNC(=O)OC(C)(C)C)o1` gave Pf growth 48h inconclusive, Pf growth 96h 10.4µM, SARS PLP yeast inactive, HCV inhibitor inactive, Sm TGR block inactive and HCMV antiviral inactive.
For Cc1nn(C)cc1CN1CCC(CO)(CCOc2ccccc2)CC1 the results were Pf growth 48h inactive, Pf growth 96h inconclusive, SARS PLP yeast inactive, HCV inhibitor inactive, Sm TGR block inactive and HCMV antiviral inactive.
`COc1cc(C)ccc1OCc1cc(C(=O)N(C)CCCN2CCOCC2)no1` gave Pf growth 48h inactive, Pf growth 96h inconclusive, SARS PLP yeast inactive, HCV inhibitor inactive, Sm TGR block inactive and HCMV antiviral inactive.
For Cc1cc(NC(=O)Cc2ccccc2)cc(-c2nc3ccccc3o2)c1O the results were Sm TGR block inactive and HCMV antiviral inactive.
For COC(=O)c1ccc(NC2CC(=O)N(c3ccccc3C)C2=O)cc1 (stereo unspecified) the results were Pf growth 48h inactive, SARS PLP yeast inactive, HCV inhibitor inactive, Sm TGR block 32µM and HCMV antiviral inactive.
Screening COc1cc(C(=O)Oc2c(CN3CCOCC3)cc(Cl)c3cccnc23)cc(OC)c1OC returned Pf growth 96h inconclusive, SARS PLP yeast inconclusive, HCV inhibitor inconclusive and Sm TGR block inactive.
COc1ccc(OC)c(Nc2ncnc3ccccc23)c1 was read as Pf growth 48h inactive, Pf growth 96h inactive, SARS PLP yeast inactive, HCV inhibitor inconclusive, Sm TGR block inactive and HCMV antiviral inactive.
Screening O=C(COC(=O)c1ccc(F)c([N+](=O)[O-])c1)NC(=O)NCc1ccccc1 returned SARS PLP yeast inactive, HCV inhibitor inconclusive and HCMV antiviral inactive.
For CC1CN(c2sc(S(C)(=O)=O)nc2S(=O)(=O)c2ccc(Cl)cc2)CC(C)O1 (stereo unspecified) the results were Pf growth 48h inactive, Pf growth 96h inconclusive, SARS PLP yeast inactive, HCV inhibitor inactive, Sm TGR block 14µM and HCMV antiviral inactive.
CN1CCN(CCCNC(=O)Cn2c(-c3cccs3)cc3cc(Cl)ccc32)CC1 was read as Sm TGR block inactive and HCMV antiviral -69.
`COC(=O)Cn1c(=NC(=O)c2ccc([N+](=O)[O-])s2)sc2cc(Br)ccc21` gave Pf growth 48h inconclusive, Pf growth 96h 0.83µM, SARS PLP yeast inactive, HCV inhibitor inconclusive and Sm TGR block inactive.
For Cc1cccc([C@@H]2[C@@H]3C(=O)N(Cc4ccccc4)C(=O)[C@@H]3[C@]3(CC(C)C)C(=O)N(c4cccc(Cl)c4)C(=O)N23)c1 the results were Pf growth 48h inconclusive, Pf growth 96h inconclusive, SARS PLP yeast inactive, HCV inhibitor inactive, Sm TGR block inactive and HCMV antiviral inactive.
For CC(C)(CNC(=O)c1cccc(S(=O)(=O)N2CCCCC2)c1)N1CCOCC1 the results were HCMV antiviral inactive.
For CCN(CC(=O)NCc1cccs1)C(=O)CCCOc1ccc(C(C)(C)C)cc1 the results were Pf growth 48h inconclusive, Pf growth 96h inconclusive, SARS PLP yeast inactive, HCV inhibitor inconclusive, Sm TGR block inactive and HCMV antiviral -104.8.
COc1ccccc1Nc1nc(N)nc(CN2CCOCC2)n1 was read as Pf growth 96h inactive, SARS PLP yeast inactive, HCV inhibitor inactive, Sm TGR block inconclusive and HCMV antiviral inactive.
For O=C(CSc1nnc(-c2ccccn2)n1Cc1ccco1)Nc1ccc2c(c1)OCO2 the results were Pf growth 48h inactive, Pf growth 96h inactive, SARS PLP yeast inactive, HCV inhibitor inactive, Sm TGR block inactive and HCMV antiviral inactive.
Screening COc1cccc(CN(C)C(=O)c2cccc(S(=O)(=O)N3CCN(c4ccccc4)CC3)c2)c1OC returned HCV inhibitor 7.1µM and HCMV antiviral -70.
Screening COC(=O)CNC(c1ccccc1)c1cc(Br)ccc1NC(=O)OCc1ccccc1 (stereo unspecified) returned Pf growth 48h inconclusive, Pf growth 96h inconclusive, SARS PLP yeast inactive, HCV inhibitor inconclusive, Sm TGR block inactive and HCMV antiviral inactive.
CCCC1C(=O)Nc2ccccc2N1C(=O)c1ccc(C(C)(C)C)cc1 (stereo unspecified) was read as Pf growth 48h inconclusive, Pf growth 96h 9.3µM, SARS PLP yeast inactive, HCV inhibitor inconclusive, Sm TGR block inactive and HCMV antiviral inactive.
Screening Cc1oc(-c2ccc(Cl)cc2)[n+]([O-])c1C returned Pf growth 48h inactive, Pf growth 96h inconclusive, SARS PLP yeast inactive, HCV inhibitor inactive, Sm TGR block 50µM and HCMV antiviral inactive.
CCc1nc2ccc(C(=O)N(C)C(C)C)cn2c1N(CCC(C)C)CCN(C)C was read as HCMV antiviral inactive.
CN(Cc1ccc(Cl)cc1Cl)C(=O)c1cccc(S(=O)(=O)N2CCN(c3ccccc3)CC2)c1 was read as Pf growth 48h inconclusive, Pf growth 96h inconclusive, SARS PLP yeast inactive, HCV inhibitor 13µM, Sm TGR block inactive and HCMV antiviral inconclusive.
Cc1nc(NCCC(C)C)c2nnn(Cc3ccccc3)c2n1 was read as Pf growth 48h inactive, Pf growth 96h inactive, SARS PLP yeast inactive, HCV inhibitor inactive, Sm TGR block inactive and HCMV antiviral inactive.
`CCc1nnc(NC(=O)C2CCCN2C(=O)Nc2ccc(Cl)cc2)s1` (stereo unspecified) gave Pf growth 48h inactive, Pf growth 96h inactive, SARS PLP yeast inactive, HCV inhibitor inactive, Sm TGR block inactive and HCMV antiviral inactive.
`CC1CCN(C(=O)CCC(=O)Nc2nnc(C(F)(F)F)s2)CC1` gave Pf growth 48h inactive, Pf growth 96h inactive, SARS PLP yeast inactive, HCV inhibitor inactive and Sm TGR block inactive.
`CCn1cc(C(=O)NC(C)C23CC4CC(CC(C4)C2)C3)cn1` (stereo unspecified) gave Pf growth 48h inconclusive, Pf growth 96h 5.2µM, SARS PLP yeast inactive, HCV inhibitor inactive, Sm TGR block inactive and HCMV antiviral inactive.
`O=C(CSc1nnc(Nc2ccccc2F)s1)NCc1ccco1` gave Pf growth 48h inconclusive, Pf growth 96h inconclusive, SARS PLP yeast inactive, HCV inhibitor inactive, Sm TGR block 50.1µM and HCMV antiviral inactive.
CCCCn1c(N)c(N(CCOC)C(=O)C2CCN(S(=O)(=O)c3ccc(Cl)cc3)CC2)c(=O)[nH]c1=O was read as Pf growth 48h inactive, Pf growth 96h inconclusive, SARS PLP yeast inactive, HCV inhibitor inactive, Sm TGR block inactive and HCMV antiviral -70.
Screening COc1ccccc1N(CC(=O)Nc1ccc(Cc2ccncc2)cc1)S(=O)(=O)c1ccccc1 returned Pf growth 48h 8.3µM, Pf growth 96h inconclusive, SARS PLP yeast inactive, HCV inhibitor inconclusive, Sm TGR block inactive and HCMV antiviral inconclusive.
